This note sets out measurements from the supplement of paper PMC9262897, “Low-cost anti-mycobacterial drug discovery using engineered E. coli” (Nature Communications, 2022).

Structures can show the parent of a compound that is named as a salt. ± gives the standard deviation of the averaged measurements.

The subject of the first experiment is E. coli TESEC Mtb DapB. The experiment in a line: growth (OD600 after 10 h); higher = more growth (less inhibition). The following applies: arabinose induction (level): High; compound 0.1 mM; raw OD600 reference: median of DMSO wells […], cell-free background 0.041. As to the method:
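TESEC E. coli strains in which the native enzyme is deleted and replaced by arabinose-inducible Mtb Asd, DapB, CysH or TrpD, each grown in its selective medium. Strains were screened against the Prestwick library at 0.1 mM and 1% DMSO in 384-well format at low and high arabinose induction. Growth is read as OD600 after 10 h in triplicate.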
For `CC(=O)O[C@H]1C[C@@]2(C)[C@@H](C[C@@H](O)[C@H]3[C@@]4(C)CC[C@@H](O)[C@@H](C)[C@@H]4CC[C@@]32C)/C1=C(\CCC=C(C)C)C(=O)O` [Fusidic acid sodium salt], the growth worked out at 0.0536 ± 0.0022.
For `O=c1[nH]c(=O)n([C@H]2C[C@H](O)[C@@H](CO)O2)cc1I` [Idoxuridine], the growth came out at 0.185 ± 0.0093.
On the same count and under the same terms, the same measure for `CC[C@H](c1ccc(O)cc1)[C@@H](CC)c1ccc(O)cc1` [Hexestrol]: 0.0653 ± 0.019; for `Oc1c(Cl)cc(Cl)c(Cl)c1Cc1c(O)c(Cl)cc(Cl)c1Cl` [Hexachlorophene]: 0.0536 ± 0.0015.
The same measure, in the same setting: the same measure for `C=CC1=C(C(=O)O)N2C(=O)[C@@H](NC(=O)/C(=N\O)c3csc(N)n3)[C@H]2SC1` [Cefdinir]: 0.0548 ± 0.003.
In turn, `Nc1nc(F)nc2c1ncn2[C@@H]1O[C@H](CO)[C@@H](O)[C@@H]1O` [Fludarabine] yielded a growth of 0.168 ± 0.014.
In the case of `CCn1cc(C(=O)O)c(=O)c2cnc(N3CCCC3)nc21` [Piromidic acid], the growth was determined as 0.208 ± 0.016.
The compound `CN1CCCCC1CCN1c2ccccc2Sc2ccc([S+](C)[O-])cc21` (stereo not given) [Mesoridazine besylate] gave a growth of 0.191 ± 0.007.
Take `Oc1c(Cl)cc(Cl)c2cccnc12` [Chloroxine]: the growth amounted to 0.0813 ± 0.015.
Take `Nc1nc2c(ncn2COCCO)c(=O)[nH]1` [Acyclovir]: the growth was determined as 0.206 ± 0.005.
Regarding `CCCCc1oc2ccccc2c1C(=O)c1cc(I)c(OCCN(CC)CC)c(I)c1` [Amiodarone hydrochloride], the growth turned out to be 0.185 ± 0.0075.
The compound `CC(=O)OCC(=O)[C@@]1(O)[C@H](C)C[C@H]2[C@@H]3CCC4=CC(=O)C=C[C@]4(C)[C@@]3(F)[C@@H](O)C[C@@]21C` [Dexamethasone acetate] gave a growth of 0.171 ± 0.017.
`Brc1c(NC2=NCCN2)ccc2nccnc12` [Brimondine L-Tartrate] came in with a growth of 0.19 ± 0.02.
The same measure, in the same setting: the figure for `Cn1c(=O)c2c(ncn2CCO)n(C)c1=O` [Etofylline] is 0.192 ± 0.0028.
For `CC(=O)Oc1ccc(C(c2ccc(OC(C)=O)cc2)c2ccccn2)cc1` [Bisacodyl], the growth worked out at 0.19 ± 0.011.
In turn, `CS(=O)(=O)OCCCCOS(C)(=O)=O` [Busulfan] gave a growth of 0.209 ± 0.0074.
For `CC(=O)OC[C@H]1O[C@@H]([S-])[C@H](OC(C)=O)[C@@H](OC(C)=O)[C@@H]1OC(C)=O.CCP(CC)CC.[Au+]` [Auranofin], the growth came out at 0.0674 ± 0.019.
Same read-out and setting: the same measure for `CCN(CC)CCNC(=O)COc1ccc(OC)cc1` [Mefexamide hydrochloride]: 0.225 ± 0.041; for `CCCc1nn(C)c2c(=O)[nH]c(-c3cc(S(=O)(=O)N4CCN(C)CC4)ccc3OCC)nc12` [Sildenafil]: 0.199 ± 0.01; for `O=c1oc2ccccc2c(O)c1Cc1c(O)c2ccccc2oc1=O` [Dicumarol]: 0.18 ± 0.014.

Still in this experiment, the particulars now being: arabinose induction (level): Low; compound 0.1 mM; raw OD600 reference: median of DMSO wells 0.227, cell-free background 0.041.
`CC(=O)O[C@H]1C[C@@]2(C)[C@@H](C[C@@H](O)[C@H]3[C@@]4(C)CC[C@@H](O)[C@@H](C)[C@@H]4CC[C@@]32C)/C1=C(\CCC=C(C)C)C(=O)O` [Fusidic acid sodium salt]: the growth was determined as 0.052 ± 0.0007.
As for `O=c1[nH]c(=O)n([C@H]2C[C@H](O)[C@@H](CO)O2)cc1I` [Idoxuridine], the growth was 0.202 ± 0.03.
On the same count and under the same terms, the figure for `CC[C@H](c1ccc(O)cc1)[C@@H](CC)c1ccc(O)cc1` [Hexestrol] is 0.054 ± 0.0072; for `Oc1c(Cl)cc(Cl)c(Cl)c1Cc1c(O)c(Cl)cc(Cl)c1Cl` [Hexachlorophene] it is 0.053 ± 0.00044.
Compound `C=CC1=C(C(=O)O)N2C(=O)[C@@H](NC(=O)/C(=N\O)c3csc(N)n3)[C@H]2SC1` [Cefdinir] yielded a growth of 0.0595 ± 0.015.
Still for that read-out and setting: the figure for `Nc1nc(F)nc2c1ncn2[C@@H]1O[C@H](CO)[C@@H](O)[C@@H]1O` [Fludarabine] is 0.194 ± 0.028; for `CCn1cc(C(=O)O)c(=O)c2cnc(N3CCCC3)nc21` [Piromidic acid] it is 0.239 ± 0.025; for `CN1CCCCC1CCN1c2ccccc2Sc2ccc([S+](C)[O-])cc21` (stereo not given) [Mesoridazine besylate] it is 0.202 ± 0.027.
As for `Oc1c(Cl)cc(Cl)c2cccnc12` [Chloroxine], the growth was 0.117 ± 0.069.
`Nc1nc2c(ncn2COCCO)c(=O)[nH]1` [Acyclovir] came in with a growth of 0.26 ± 0.024.
In the case of `CCCCc1oc2ccccc2c1C(=O)c1cc(I)c(OCCN(CC)CC)c(I)c1` [Amiodarone hydrochloride], the growth worked out at 0.227 ± 0.0068.
On to `CC(=O)OCC(=O)[C@@]1(O)[C@H](C)C[C@H]2[C@@H]3CCC4=CC(=O)C=C[C@]4(C)[C@@]3(F)[C@@H](O)C[C@@]21C` [Dexamethasone acetate], for which the growth came to 0.233 ± 0.03.
In turn, `Brc1c(NC2=NCCN2)ccc2nccnc12` [Brimondine L-Tartrate] gave a growth of 0.237 ± 0.033.
Still for that read-out and setting: the same measure for `Cn1c(=O)c2c(ncn2CCO)n(C)c1=O` [Etofylline]: 0.264 ± 0.098; for `CC(=O)Oc1ccc(C(c2ccc(OC(C)=O)cc2)c2ccccn2)cc1` [Bisacodyl]: 0.2324 ± 0.0015; for `CS(=O)(=O)OCCCCOS(C)(=O)=O` [Busulfan]: 0.286 ± 0.024.
On to `CC(=O)OC[C@H]1O[C@@H]([S-])[C@H](OC(C)=O)[C@@H](OC(C)=O)[C@@H]1OC(C)=O.CCP(CC)CC.[Au+]` [Auranofin], for which the growth came out at 0.111 ± 0.019.
Still for that read-out and setting: the same measure for `CCN(CC)CCNC(=O)COc1ccc(OC)cc1` [Mefexamide hydrochloride]: 0.227 ± 0.026.
The compound `CCCc1nn(C)c2c(=O)[nH]c(-c3cc(S(=O)(=O)N4CCN(C)CC4)ccc3OCC)nc12` [Sildenafil] had a growth of 0.27 ± 0.045.
Take `O=c1oc2ccccc2c(O)c1Cc1c(O)c2ccccc2oc1=O` [Dicumarol]: the growth worked out at 0.199 ± 0.046.
